From paper PMC4336329 (PLoS ONE, 2015)
About 2,200 (0.71%) of roughly 310,000 compounds showed an effect of 50% or more. Effects have a minus sign here. This excerpt belongs to a sample that is enriched for strong results.

molecular target: human ether-à-go-go-related gene (hERG) potassium channel (human, UniProt Q12809); assay: primary screen, population patch clamp on CHO cells stably expressing hERG; higher = less effect of the substance
Description: Briefly, Chinese hamster ovary (CHO) cells stably expressing the hERG channel were dislodged from tissue culture flasks and dispensed into PPC plates. […] During the recording, background leak currents were estimated by a 100 ms step to -80 mV from an initial holding potential of -70 mV and subtracted from the subsequent current measurement. The campaign was conducted in two phases using slight differences in recording protocol. In the first phase, the initial voltage pulse used a 100 ms step to -30 mV from a holding potential of -70 mV, a 2 s conditioning step to +25 mV, and a 2 s test step to -30 mV. During the second phase of the screen, the potential during the conditioning step was raised to +45 mV. In both phases of the campaign, a secondary voltage pulse was applied using the same parameters as the second phase initial pulse. The initial and secondary pulses were applied in the absence of compound, and upon application of 1 μM and 10 μM test concentrations. Small molecule effects on hERG current density were quantified by […].

Chain of human ether-à-go-go-related gene (hERG) potassium channel (Q12809 whole entry, looked up): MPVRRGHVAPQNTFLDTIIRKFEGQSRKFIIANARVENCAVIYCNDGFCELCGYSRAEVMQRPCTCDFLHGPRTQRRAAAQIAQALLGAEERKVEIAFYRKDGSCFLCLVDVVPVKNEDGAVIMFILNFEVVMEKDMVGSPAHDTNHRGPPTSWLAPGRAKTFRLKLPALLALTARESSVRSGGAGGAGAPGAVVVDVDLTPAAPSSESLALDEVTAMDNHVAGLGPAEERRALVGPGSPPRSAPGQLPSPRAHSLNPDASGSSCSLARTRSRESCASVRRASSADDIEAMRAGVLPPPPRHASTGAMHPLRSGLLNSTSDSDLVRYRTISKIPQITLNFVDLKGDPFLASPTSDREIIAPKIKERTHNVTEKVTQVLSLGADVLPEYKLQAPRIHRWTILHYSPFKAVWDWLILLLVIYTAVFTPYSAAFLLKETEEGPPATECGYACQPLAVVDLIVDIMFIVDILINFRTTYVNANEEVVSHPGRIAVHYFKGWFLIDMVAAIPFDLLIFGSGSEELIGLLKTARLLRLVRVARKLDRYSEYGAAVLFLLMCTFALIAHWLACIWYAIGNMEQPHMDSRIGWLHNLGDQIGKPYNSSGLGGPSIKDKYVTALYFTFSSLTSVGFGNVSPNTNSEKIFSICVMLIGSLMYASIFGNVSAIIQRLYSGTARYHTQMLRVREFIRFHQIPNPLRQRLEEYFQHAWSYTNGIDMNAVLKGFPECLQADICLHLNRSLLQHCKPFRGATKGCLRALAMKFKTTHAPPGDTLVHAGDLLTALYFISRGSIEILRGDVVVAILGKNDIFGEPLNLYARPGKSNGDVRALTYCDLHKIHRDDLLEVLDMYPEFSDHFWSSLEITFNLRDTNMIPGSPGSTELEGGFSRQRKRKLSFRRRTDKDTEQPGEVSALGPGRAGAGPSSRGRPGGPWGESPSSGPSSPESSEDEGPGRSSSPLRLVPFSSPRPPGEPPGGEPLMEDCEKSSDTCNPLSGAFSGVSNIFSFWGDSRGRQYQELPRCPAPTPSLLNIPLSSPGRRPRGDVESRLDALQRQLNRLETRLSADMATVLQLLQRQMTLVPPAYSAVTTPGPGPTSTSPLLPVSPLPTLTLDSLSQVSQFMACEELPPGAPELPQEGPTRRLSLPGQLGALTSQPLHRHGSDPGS

SMILES | hERG current change (%, negative = inhibition) at 1uM
O=C(NCCCN1CCCC1)c1ccc(CSCc2cccc(Cl)c2)o1 | -30.4%
Cc1cccc(N2C(=O)NC(=O)/C(=C\c3cnn(-c4ccccc4)c3)C2=O)c1 | 12.6%
N#Cc1c2c(c(Nc3ccc(O)cc3)n3c1nc1ccccc13)CCC2 | 11.7%
CCOC(=O)c1cnc2c(C)cccc2c1NCCc1ccc(OC)c(OC)c1 | -4.73%
Nc1nc(CN2CCN(Cc3ccc4c(c3)OCO4)CC2)nc(Nc2ccccc2)n1 | -77.4%
O=C(Oc1c(-c2ccco2)oc2ccccc2c1=O)c1cccnc1 | 16.2%
CCCN(CCC)CCNC(=O)C1CC(=O)N(c2ccc(OC)cc2)C1c1ccc(OC)cc1 (stereo not drawn) | -18.1%
Cc1noc(C)c1C(=O)Nc1nc2ccc(F)cc2s1 | 2.2%
NC(=O)C1CCCN(CC(O)COCc2ccc(Cl)cc2)C1.O=C(O)C(=O)O (stereo not drawn) | 11.5%
Cc1ccc(S(=O)(=O)N(CC(O)CN2CCCCC2)c2cccc([N+](=O)[O-])c2)cc1 (stereo not drawn) | -73.1%
CC(C)(C)OC(=O)N1CCC(Cc2cc(-c3cccc(Br)c3)no2)(C(=O)O)CC1 | -14%
CCCSC1=C(C#N)C(c2ccc(Cl)cc2Cl)CC(=O)N1 (stereo not drawn) | 11.8%
O=C(Oc1ccc2ccccc2c1)c1ccco1 | -0.657%
Cc1ccc(OCC(=O)NC2CCS(=O)(=O)C2)cc1 (stereo not drawn) | 4.41%
CCN(CC)S(=O)(=O)c1ccc2c(c1)N(CC(=O)Nc1ccc(NC(C)=O)cc1)C(=O)CO2 | 10.6%
O=C(COc1ccc2ccc(=O)oc2c1)NCCc1c[nH]c2ccc(F)cc12 | 12.5%
CC1CN(C)C(C)CC1OC(=O)C(c1ccccc1)c1ccccc1 (stereo not drawn) | -68.3%
O=C(NCC1CCCO1)c1cccc2ccccc12 (stereo not drawn) | 17.8%
COc1ccc(C2=NOC(C(=O)N3CCN(C(=O)c4ccco4)CC3)C2)cc1OC (stereo not drawn) | 15.8%

SMILES | hERG current change (%, negative = inhibition) at 1uM
Cc1ccc(CNC(=O)c2ccc(N3CCC4(CC3)CC(c3cccc(Br)c3)=NO4)c(NC(=O)c3cccc(C)c3)c2)cc1 | 8.49%
C/C(=N\NC(=O)CNC(=O)C(c1ccccc1)c1ccccc1)c1ccc(C(C)(C)C)cc1 | 2.98%
CCN(CC1CCCN(CCc2cccc(OC)c2)C1)C(=O)c1ccoc1C (stereo not drawn) | -27.8%
O=C(NCCCNC(=O)c1ccc(-c2cccc(Cl)c2)o1)c1cnccn1 | -12.5%
CC(C)c1ccc(/C=C(\NC(=O)c2ccccc2)C(=O)NCCCN2CCOCC2)cc1 | -35.8%
O=C(NN1C(=O)c2ccccc2NC1c1ccco1)c1ccc(Br)cc1 (stereo not drawn) | -50.4%
CC(=O)c1ccc(N2CCCCCC2)c(F)c1 | 0.156%
CC1CN(C(=O)CCC(=O)NCCCN2CCN(Cc3ccccc3)CC2)c2cc(Cl)ccc2O1 (stereo not drawn) | -68.1%
COC(=O)c1cc(Br)c(=O)n(CCc2ccc(F)cc2)c1 | -3.04%
Cc1ccc(OCC(O)CN2CCN(CC(O)COc3ccc(C)cc3)CC2)cc1 (stereo not drawn) | -8.83%
Cc1ccc(NC(=O)/C(=C\c2cccs2)NC(=O)c2ccccc2)cc1 | -1.02%
CCN(CC(=O)NCCc1ccc(F)cc1)Cc1nc2ccccc2c(=O)[nH]1 | 1.66%
N#Cc1cccc(S(=O)(=O)N2CCN(c3ccnc4cc(Cl)ccc34)CC2)c1 | -57.2%
Cl.Oc1ccc(Nc2nc(N3CCCC3)c3ccccc3n2)cc1 | -62.7%
CC(NCC(=O)Nc1ccccc1C(=O)NC1CC1)c1ccc(F)cc1F (stereo not drawn) | 1.42%
COc1cccc(NC(=S)N(CCCN2CCCC(C)C2)Cc2cccs2)c1 (stereo not drawn) | -30.2%
CCOC(=O)C1(Cc2ccc(Cl)cc2)CCN(C(C)CCn2cccn2)CC1 (stereo not drawn) | -87.1%
Cc1[nH]c2ccc(C(=O)N3CCN(Cc4ccccc4)CC3)cc2c1C | 0.829%
COc1ccc(/C=N/Nc2ccc(C(F)(F)F)cc2[N+](=O)[O-])cc1O | 3.36%

SMILES | hERG current change (%, negative = inhibition) at 1uM
O=C(Nc1cc(C(=O)N2CCCC2)ccc1N1CCCC1)C1CC1 | -1.85%
O=C(Nc1ccccc1C(=O)N1CCCCCC1)c1ccccc1Cl | 13.6%
CCN(CC)CCn1c(NS(=O)(=O)c2ccc(C)cc2)nc2ccccc21 | -17.8%
O=C(c1ccc(OC2CCN(CCc3ccccc3)CC2)cc1)N1CCCC1 | -1.63%
NC(=O)c1ccccc1NC(=S)NC(=O)CCc1ccccc1 | 6.72%
Cc1[nH]ccc(=O)c1OCc1c(F)cccc1Cl | 12.8%
O=C(NC1CCN(Cc2ccccc2Cl)CC1)c1ccccc1 | 10%
O=C(NCc1ccccc1)c1onc(CSc2ccc(F)cc2)c1C(=O)NCCCN1CCOCC1 | -54.9%
CC(C)(C)OC(=O)N1CCC(C(N)=O)CC1 | 5.04%
COC(=O)CCC(=O)N(C)CC1CCCN(CCc2cccc(C(F)(F)F)c2)C1 (stereo not drawn) | -39.9%
C[C@@H](C(=O)Nc1ccc2ccccc2c1)[C@H]1C[C@]1(C)[C@H](NS(=O)(=O)c1ccc(-c2ccccc2)cc1)c1ccccc1 | -8.41%
Cc1ccccc1CN(C)CC(=O)Nc1ccccc1-c1ccccc1 | -9.53%
C=CCn1c(SCC(=O)N2CCc3ccccc3C2)nc2sc(CC)cc2c1=O | 10.8%
COc1cc(O)c(C(CCN2CCCC(C)C2)c2ccc(N(C)C)cc2)c(OC)c1 (stereo not drawn) | -9.72%
CCOc1ccc(NC(=O)CN2CCC(n3cnc4cc(F)ccc43)CC2)cc1 | -71.7%
O=C(NCCCn1ccnc1)/C(=C\c1cccs1)NC(=O)c1cccs1 | -27.6%
COC(=O)CSc1ccc(C#N)c(SCC(=O)OC)c1 | 12.6%
COc1ccc(N2CCN(Cc3oc(CO)cc(=O)c3O)CC2)cc1 | 2.29%
CCN1/C(=C/C=C/c2sc3ccccc3[n+]2CC)Sc2ccccc21.[I-] | -36.8%
